From PubChem BioAssay AID624256 (NMMLSC, 2012) come the findings set out here.

Among all 360,000 compounds or so, about 3,700 (1%) were called active. Not shown: some 2% with an inconclusive outcome.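 The calls were made as follows: active = normalized GFP-positive differentiation at or above the plate's own cutoff, the solvent-only control mean plus 3 SD; inconclusive = no clear call, values can overlap the other calls; inactive = the rest.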 For the sample, actives were picked, then their nearest neighbours and some compounds at random.

The nature of the assay: induction of myeloid progenitor differentiation, primary screen, cell-based, flow cytometry, MLPCN library (AID 624256).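 As to GFP+ MAC1+ double positive: cells exposed to compound for four days before flow analysis.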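 As to normalized GFP-positive differentiation: cells exposed to compound for four days before flow analysis; 0% = DMSO wells and 100% = fulvestrant positive control at 5 µM.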 Conditions: ER-HoxA9 myeloid progenitors, lysozyme-GFP differentiation, at 10 µM; GFP+ MAC1+ double positive: measured here: differentiation confirmed by MAC1 staining, stronger effect = higher value; normalized GFP-positive differentiation: stronger effect = higher value.
Consider `Cc1nc2c(OCc3ccc(Cl)cc3)cccn2c1N(C)Cc1cccs1`, for which the GFP+ MAC1+ double positive came to 0.4% and the compound was called inactive.

Take `FC(F)(F)c1cccc(-c2nc3ccccc3n2C(c2ccccc2)c2nc3ccccc3[nH]2)c1` (centres undefined): the GFP+ MAC1+ double positive was 3.2% and the compound was called inactive.

`COc1ccc(C(=O)C(OP(=O)(OC)OC)c2ccccc2OC)cc1` (centres undefined): the GFP+ MAC1+ double positive was 2% and the compound was classed as inactive.

Regarding `Cc1cc(NC(=O)CSc2nc(C(C)C)nc3sc4c(c23)CCC(C)C4)no1` (centres undefined), the GFP+ MAC1+ double positive is 6.9% and the normalized GFP-positive differentiation was 29.7% (active).

Regarding `NC(c1csc(NC(=O)Nc2ccccc2Oc2ccccc2)n1)c1ccccc1Cl` (centres undefined), the GFP+ MAC1+ double positive stood at 0.8% and the outcome was inactive.

Turning to `CCN1CCCC1CNC(=O)c1cc2c(=O)n(C)c3ccccc3c2n1C` (centres undefined), the GFP+ MAC1+ double positive was determined as 0.5% and the compound was called inactive.

Take `Cc1ccc2nc(-c3ccco3)c(Cc3cccc(Cl)c3)n2c1`: the GFP+ MAC1+ double positive was 0.9% and the call was inactive.

Take `N#Cc1ccc(C(C(=O)NCc2ccccc2)n2c(=O)c(-c3ccco3)nc3ccccc32)cc1` (centres undefined): the GFP+ MAC1+ double positive was 2.4% and the call was inactive.

Take `Cc1cc(O)c(C2(O)C(=O)Nc3ccccc32)cc1C` (centres undefined): the GFP+ MAC1+ double positive was 0.4% and the result was inactive.

For `CCOc1ccc(CCN2C(=S)N([C@@H](CC(C)C)CN3CCC[C@@H]3CN3C(=S)NC[C@@H]3Cc3ccc(O)cc3)C[C@@H]2Cc2ccc(O)cc2)cc1`, the GFP+ MAC1+ double positive came out at 0.7% and the call was inactive.

For `Cc1cc(C)cc(NC(=O)CCN2C(=O)c3ccccc3C2=O)c1`, the GFP+ MAC1+ double positive came to 0.5% and the result was inactive.

For `Cc1ccccc1S(=O)(=O)N1[C@@H](c2cccc(Cl)c2)C(C(=O)OC(C)(C)C)=CC[C@H]1c1ccc(Cl)cc1`, the GFP+ MAC1+ double positive stood at 0.4% and the outcome was inactive.

For the compound `Fc1ccc(-c2ccc(NCCN3CCOCC3)nn2)cc1`, the GFP+ MAC1+ double positive came to 0.2% and the compound was called inactive.

With `CC1=C(C(=O)N(C(C)C)C(C)C)CC(CC(=O)NCC2CCCCC2)C(=O)N1Cc1ccccc1` (centres undefined), the GFP+ MAC1+ double positive is 0.3% and the result was inactive.

Consider `O=C(/C=C/c1ccc(OCc2c(F)cccc2Cl)cc1)N1CCOCC1`, for which the GFP+ MAC1+ double positive worked out at 32% and the normalized GFP-positive differentiation was 144% (active).

Consider `Fc1cccc(Cc2c(-c3cccc(Cl)c3)nc3ccc(Br)cn23)c1`, for which the GFP+ MAC1+ double positive was 0.4% and the result was inactive.

For `COc1cccc(NC(=O)[C@H](Cc2c[nH]c3ccccc23)NC(=O)[C@@H]2Cc3ccccc3CN2)c1`, the GFP+ MAC1+ double positive worked out at 5.1% and the normalized GFP-positive differentiation was 8.43% (active).

Take `CC1=C(C(N)=O)C(c2ccc(F)cc2)n2nc(CCCO)nc2N1` (centres undefined): the GFP+ MAC1+ double positive is 1% and the compound was called inactive.

With `CCOC(=O)c1cc(-c2nnc(-c3cc(OC)c(OC)c(OC)c3)o2)c(C)nc1C`, the GFP+ MAC1+ double positive came to 0.3% and the compound was called inactive.

Turning to `COC(=O)C[n+]1cccc2ccccc21`, the GFP+ MAC1+ double positive amounted to 1% and the normalized GFP-positive differentiation is 236% (active).

For `Cc1scc(C(=O)NNC(=S)NCc2ccccc2)c1C`, the GFP+ MAC1+ double positive was determined as 0.2% and the outcome was inactive.

As to `O=C(NCc1ccc(F)cc1F)[C@@H]1CCCN1C(=O)[C@@H]1CCCN1C(=O)c1cccc(Cl)c1`, the GFP+ MAC1+ double positive came out at 0.5% and the compound was called inactive.

On to `COC(=O)C[C@@H]1C=C[C@@H](NS(=O)(=O)c2cccc(OC)c2)[C@@H](CO)O1`, for which the GFP+ MAC1+ double positive turned out to be 1.6% and the result was inactive.

Take `CC[n+]1cc(C)ccc1/C=C/c1ccc(N(C)C)cc1`: the GFP+ MAC1+ double positive is 14.3% and the normalized GFP-positive differentiation was 385% (active).

With `Cc1nc(Nc2ccc3c(c2)OCCO3)c2nnn(Cc3ccccc3Cl)c2n1`, the GFP+ MAC1+ double positive was found to be 18.1% and the normalized GFP-positive differentiation was 21.9% (active).

As for `O=C(C[C@H]1CC[C@@H](NC(=O)c2ccncc2)[C@@H](CO)O1)NCC1CC1`, the GFP+ MAC1+ double positive turned out to be 0.9% and the result was inactive.

With `CSCCC(NS(=O)(=O)/C=C/c1ccccc1)C(=O)N1CCC(C)CC1` (centres undefined), the GFP+ MAC1+ double positive worked out at 1% and the outcome was inactive.

On to `CCOC(=O)c1c(-c2ccc(-c3ccccc3)cc2)csc1NC(=O)CCC(=O)O`, for which the GFP+ MAC1+ double positive stood at 0.3% and the compound was called inactive.

Regarding `Cc1cc(C)c(S(=O)(=O)NN=C2c3ccccc3[C@H]3Cc4csc[n+]4[C@@H]23)c(C)c1`, the GFP+ MAC1+ double positive came out at 1.3% and the outcome was inactive.

Consider `CNC(=S)NNC(=O)c1sccc1OCc1ccccc1`, for which the GFP+ MAC1+ double positive came out at 2.8% and the normalized GFP-positive differentiation is 6.37% (active).

With `CCOC(=O)c1c(-c2ccccc2)oc2cc(Br)c(O)c(C=O)c12`, the GFP+ MAC1+ double positive is 0.5% and the result was inactive.

Consider `CCS(=O)(=O)c1cc([N+](=O)[O-])c(Sc2ccccc2N)s1`, for which the GFP+ MAC1+ double positive is 1.1% and the normalized GFP-positive differentiation is 150% (active).

For `COc1cc(NC(=O)c2cccs2)ccc1NC(=O)c1ccccc1Cl`, the GFP+ MAC1+ double positive came out at 0.6% and the result was inactive.

For the compound `Cc1ccc(-c2cnc(C(O)c3cccc(C)c3C)[nH]2)cc1` (centres undefined), the GFP+ MAC1+ double positive was found to be 0.9% and the compound was called inactive.

For the compound `CCCCn1c(N)c(N(CCOC)C(=O)c2cccc(S(=O)(=O)N3CCCCC3)c2)c(=O)[nH]c1=O`, the GFP+ MAC1+ double positive is 0.5% and the compound was classed as inactive.

Take `CC1(C(=O)NS(=O)(=O)Cc2cccc(Cl)c2)CCN1C(=O)Cc1ccccc1` (centres undefined): the GFP+ MAC1+ double positive is 1.3% and the outcome was inactive.

As for `COC(=O)c1ccc2nc(-c3ccccc3)c(Cc3ccc(OC)cc3C)n2c1`, the GFP+ MAC1+ double positive came out at 1.4% and the call was inactive.

For `CN(C)CCNC(=O)/C(=C/c1cccc([N+](=O)[O-])c1)NC(=O)c1ccccc1`, the GFP+ MAC1+ double positive was determined as 0.5% and the compound was classed as inactive.

With `COc1ccc(C2(O)C(=O)Nc3ccccc32)cc1` (centres undefined), the GFP+ MAC1+ double positive was determined as 0.4% and the call was inactive.

Turning to `COC(=O)c1ccc(NCc2cc(O)ccc2O)cc1`, the GFP+ MAC1+ double positive was 1.6% and the outcome was inactive.

On to `CCC(=O)N1Cc2cc(C(=O)NCc3cccc(F)c3)nc(-c3cccc(C4=CCCC4)c3)c2[C@H]1CCO`, for which the GFP+ MAC1+ double positive was 0.5% and the call was inactive.

Take `COc1ccc(S(=O)(=O)NCCCCOc2ccc(Cl)cc2)cc1`: the GFP+ MAC1+ double positive was found to be 0.7% and the compound was classed as inactive.
